Data from PubChem BioAssay AID624138 (Broad Institute, 2012).
Hit rate of the full screen: of about 17,000 compounds, about 35 (0.2%) were called active.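 The calls were made as follows: active = compounds whose four printed spots each show fluorescence over background unusually high for their array block, chance value under 7%; inactive = the rest.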 The sample as a whole holds a higher share of actives than the screen did.

Biological target: Signal transducer and activator of transcription 3 (Homo sapiens) (UniProt P40763)
Sequence (P40763 whole entry, looked up): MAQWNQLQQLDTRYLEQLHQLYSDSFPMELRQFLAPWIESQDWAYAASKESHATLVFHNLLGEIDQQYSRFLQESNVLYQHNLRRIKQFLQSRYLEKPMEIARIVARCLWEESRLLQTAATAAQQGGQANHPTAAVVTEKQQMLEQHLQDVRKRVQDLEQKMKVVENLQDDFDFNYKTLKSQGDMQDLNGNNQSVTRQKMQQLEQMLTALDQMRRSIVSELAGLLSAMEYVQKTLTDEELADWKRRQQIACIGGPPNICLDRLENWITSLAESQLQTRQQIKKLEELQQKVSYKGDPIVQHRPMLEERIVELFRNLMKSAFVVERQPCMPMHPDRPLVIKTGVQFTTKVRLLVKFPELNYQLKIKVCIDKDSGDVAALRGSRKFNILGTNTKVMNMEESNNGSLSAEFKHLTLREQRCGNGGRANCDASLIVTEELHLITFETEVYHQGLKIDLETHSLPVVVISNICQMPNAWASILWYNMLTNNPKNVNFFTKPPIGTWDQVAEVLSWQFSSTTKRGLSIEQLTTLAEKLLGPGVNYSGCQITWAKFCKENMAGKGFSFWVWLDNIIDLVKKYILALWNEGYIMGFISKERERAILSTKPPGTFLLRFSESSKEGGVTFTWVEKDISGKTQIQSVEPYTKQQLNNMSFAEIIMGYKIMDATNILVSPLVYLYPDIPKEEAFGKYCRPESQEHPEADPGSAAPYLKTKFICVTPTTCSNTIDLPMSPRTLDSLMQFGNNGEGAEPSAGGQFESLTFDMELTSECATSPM
Test: small molecules binding His-tagged STAT3 – biochemical, small molecule microarray, single point, set 2, primary screen (AID 624138)
Details: anti-His fluorescence

outcome, inactive:
Cc1noc(C)c1NC(=O)Nc1ccc2c(c1)C(=O)N([C@@H](C)CO)C[C@H](C)[C@H](CN(C)Cc1ccc(C(=O)O)cc1)OCCCC[C@@H](C)O2
C[C@H](CO)N1C[C@H](C)[C@H](CN(C)Cc2ccncc2)Oc2ccc(N(C)C)cc2C1=O
C[C@H]1CN([C@@H](C)CO)C(=O)c2cc(NC(=O)Cn3cnnn3)ccc2O[C@@H]1CN(C)CC1CCCCC1
C[C@H]1CN([C@@H](C)CO)C(=O)Cc2cc(NC(=O)Nc3ccccc3)ccc2O[C@H]1CN(C)Cc1ccncc1
Cc1cc(O)c2c(c1)C(=O)OC2c1c(O)cccc1O (stereo not given)
CO[C@H]1O[C@H](CO)[C@@H](OC(=O)Nc2ccccc2-c2ccccc2)[C@H](OC(=O)Nc2ccccc2)[C@H]1OC(=O)Nc1ccccc1
CC(=O)n1cc([C@@H]2C=C(C(=O)N3CCN(Cc4ccc5c(c4)OCO5)CC3)O[C@H](OCc3ccc(CO)cc3)C2)c2ccccc21
Cc1noc(C)c1S(=O)(=O)Nc1ccc2c(c1)C(=O)N([C@@H](C)CO)C[C@@H](C)[C@H](CN(C)C(=O)NC(C)C)OCCCC[C@@H](C)O2
Cc1noc(C)c1NC(=O)Nc1ccc2c(c1)C(=O)N([C@@H](C)CO)C[C@H](C)[C@H](CN(C)S(=O)(=O)c1cn(C)cn1)OCCCC[C@@H](C)O2
C[C@@H]1CN([C@H](C)CO)C(=O)c2cccc(NS(=O)(=O)c3cccs3)c2O[C@@H]1CN(C)C(=O)Nc1cccc2ccccc12
CC(C)NC(=O)Nc1ccc2c(c1)C(=O)N([C@@H](C)CO)C[C@@H](C)[C@H](CN(C)S(=O)(=O)c1ccccc1)OCCCC[C@@H](C)O2
CC(=O)Nc1ccc(NC(=O)CC2C(=O)Nc3ccccc3N2C(C)=O)cc1 (stereo not given)
COc1ccc2c(c1)C(=O)CC(c1ccccc1)O2 (stereo not given)
Cc1ccc2[nH]c(C)c(CCNC(=O)Nc3ccc(Cl)cc3)c2c1
C[C@@H]1CN([C@H](C)CO)C(=O)c2cccc(NC(=O)C3CCOCC3)c2O[C@H]1CN(C)S(=O)(=O)c1ccc(Cl)cc1
COc1ccc(S(=O)(=O)Nc2ccc3c(c2)CC(=O)N([C@H](C)CO)C[C@H](C)[C@H](CN(C)CC2CC2)O3)cc1
Cc1noc(C)c1S(=O)(=O)N(C)C[C@H]1Oc2c(NC(=O)c3cnccn3)cccc2C(=O)N([C@H](C)CO)C[C@H]1C
C/C(=C/CC[C@@H](CO)[C@H]1CC[C@@]2(C)[C@@H]3CC[C@H]4C(C)(C)[C@@H](O[C@@H]5O[C@H](CO)[C@@H](O)[C@H](O)[C@H]5O)C[C@H](O)[C@@]45C[C@@]35CC[C@]12C)CO
O=C(C1=C[C@@H](c2ccccc2)C[C@@H](OCCCCO)O1)N1CCN(Cc2ccccc2)CC1
C=C1C[C@@H]2COC(=O)[C@]2(Cc2ccc3ccccc3c2)C1
O=C(OC1OC(CO)C(O)C(O)C1O)c1c(O)cc(O)cc1/C=C/c1ccccc1 (stereo not given)
COc1ccc(CN(C)C[C@@H]2Oc3ccc(NC(=O)Nc4ccc(OC)cc4)cc3CC(=O)N([C@H](C)CO)C[C@H]2C)cc1
C[C@@H]1CCCCO[C@H](CN(C)C(=O)CCCN(C)C)[C@H](C)CN([C@@H](C)CO)C(=O)c2cc(NS(=O)(=O)c3ccccc3)ccc2O1
C[C@@H]1CCCCO[C@@H](CN(C)C(=O)CCCN(C)C)[C@@H](C)CN([C@H](C)CO)C(=O)c2cc(NC(=O)CCCN(C)C)ccc2O1
CNC[C@H]1Oc2ccc(NC(=O)CCC(F)(F)F)cc2C(=O)N([C@@H](C)CO)C[C@H]1C
CCCCCc1ccc(/C=C/C(=O)Nc2ccccc2C(=O)O)cc1
CC(Sc1nc2ccccc2[nH]1)c1nc2ccccc2[nH]1 (stereo not given)
C[C@H]1CCCCO[C@H](CN(C)C)[C@@H](C)CN([C@@H](C)CO)C(=O)c2cc(NC(=O)CCCN(C)C)ccc2O1
COC(=O)CSc1nnc(-c2ccc(Cl)cc2)n1-c1ccc(Br)cc1
C[C@@H]1CN([C@H](C)CO)C(=O)Cc2cc(NC(=O)C3CC3)ccc2O[C@H]1CN(C)Cc1ccc(Cl)c(Cl)c1
COc1ccc(NC(=O)CN(C)S(=O)(=O)c2ccccc2)cc1OC
C#CCN1C(Cc2ccccc2)C(=O)O[C@H](C2CCCCC2)[C@@H]1/C=C/C1CC1 (stereo not given in full)
C[C@@H]1CN([C@H](C)CO)C(=O)Cc2cc(N(C)C)ccc2O[C@@H]1CN(C)Cc1ccccc1
C[C@H]1CN([C@@H](C)CO)C(=O)c2cccc(NC(=O)C3CCOCC3)c2O[C@@H]1CN(C)C
CC1(C)CC(=O)c2ccc(O)cc2O1
C[C@@H]1CN([C@@H](C)CO)C(=O)CCCn2cc(nn2)CO[C@H]1CN(C)C(=O)Nc1ccc(N2CCCCC2)cc1
Cc1noc(C)c1S(=O)(=O)N(C)C[C@H]1Oc2ccc(NC(=O)Cc3ccccc3)cc2CC(=O)N([C@@H](C)CO)C[C@H]1C
COc1ccccc1NC(=O)CNC(=O)c1ccc(C)cc1
CC(C)NC(=O)Nc1ccc2c(c1)C(=O)N([C@H](C)CO)C[C@H](C)[C@@H](CN(C)C)OCCCC[C@H](C)O2
CCn1c(SCC(=O)Nc2sc3c(c2C#N)CCCC3)nnc1-c1ccccc1O
